A short description of test [1]: qHTS assay to identify small molecule agonists of the hypoxia (HIF-1) signaling pathway - cell viability counter screen (AID 1224844; calls by dose curve; note: nearly all actives have a fitted effect of over 50% in size). The essentials:
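Cytotoxicity was measured in parallel with the HRE-driven beta-lactamase readout: after 17 hrs of compound exposure at 37C, HRE-bla ME-180 cells received CellTiter-Glo and luminescence was recorded 30 min later.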
(In general: Quantitative high-throughput screening tests each substance at several concentrations.)

The nature of test [2]: qHTS assay to identify small molecule agonists of H2AX (AID 1224845; active = well fitted activation curve with a large enough effect in the signal ratio in the repeat runs, not every such curve was filed as active; the % refers to the signal ratio). The essentials: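 Wild-type CHO-K1 cells plated overnight, then exposed 3 hr at 37C to compounds at 15 concentrations (0.76% DMSO). Lysed, then HTRF anti-pH2AX(S139)-cryptate/anti-H2AX-d2 detection after 24 hr at room temperature; emissions 665 and 620 nm.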
The nature of test [3]: qHTS RealTime-Glo MT Cell Viability Assay in HepG2 cells - 24 hour (AID 1224867). Note: nearly all actives have a fitted effect of over 50% in size. An outline of the steps: (§1)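 HepG2 cells were seeded at 600 cells/well together with NanoLuc luciferase and a cell-permeant prosubstrate, preincubated 5 h at 37 C/5% CO2, then pin-dosed with compounds in DMSO. Nonlytic luminescence from viable cells was read at each time point.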
The nature of test [4]: qHTS RealTime-Glo MT Cell Viability Assay in HEK293 cells - 32 hour (AID 1224868). Note: top concentration of the series differs between compounds; nearly all actives have a fitted effect of over 50% in size. An outline of the steps: (§2)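 HEK293 cells were seeded at 600 cells/well together with NanoLuc luciferase and cell-permeant prosubstrate, preincubated 5 h at 37 C/5% CO2, then given compound in DMSO by pintool. Luminescence from viable-cell prosubstrate reduction was read repeatedly over 40 h.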

The nature of test [5]: A CellTox Green Cytotoxicity Assay to monitor cytotoxicity in HEK293 cells - 0 hour (AID 1224869). Note: nearly all actives have a fitted effect of over 50% in size. The essentials: (§3)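 Cells (HEK293, 600/well) and dye reagent are dispensed together. After 5 h at 37 C, 23 nL compound is pinned in. Plates stay at 37 C for 40 h with fluorescence read at 0h, 8h, 16h, 24h, 32h and 40h.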
Test [6] in a line: qHTS RealTime-Glo MT Cell Viability Assay in HepG2 cells - 40 hour (AID 1224870). Note: nearly all actives have a fitted effect of over 50% in size. The essentials:
(§4)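 HepG2 cells mixed with RealTime-Glo MT reagents (NanoLuc plus cell-permeant prosubstrate) were seeded at 600 cells/well, incubated 5 h at 37 C/5% CO2, then pinned with compounds in DMSO; nonlytic luminescence tracked viability during 40 h treatment.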

Test [7] is described as follows: A CellTox Green Cytotoxicity Assay to monitor cytotoxicity in HEK293 cells - 40 hour (AID 1224871). Note: nearly all actives have a fitted effect of over 45% in size. Note: potency is the fitted concentration of half-maximal effect. The essentials: as §3
The nature of test [8]: qHTS RealTime-Glo MT Cell Viability Assay in HEK293 cells - 40 hour (AID 1224874). Note: nearly all actives have a fitted effect of over 50% in size. The note with it: RealTime-Glo luminescence; max response: active compounds read low. An outline of the steps:
(§5)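 Real-time viability in HEK293: signal arises when living cells convert a prosubstrate for NanoLuc in the medium, so luminescence tracks viable cell number. Compound (23 nL, DMSO) added 5 h post-seeding; kinetic reads at 0–40 h, 37 C.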

A short description of test [9]: A CellTox Green Cytotoxicity Assay to monitor cytotoxicity in HEK293 cells - 24 hour (AID 1224875). Note: nearly all actives have a fitted effect of over 45% in size. An outline of the steps: as §3
Test [10] is described as follows: A CellTox Green Cytotoxicity Assay to monitor cytotoxicity in HepG2 cells - 16 hour (AID 1224876). Note: nearly all actives have a fitted effect of over 45% in size. An outline of the steps:
(§6)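 Cells and non-lytic dye reagent are dispensed together (600 HepG2 cells/well) and incubated 5 h before DMSO compound transfer. Kinetic fluorescence is then recorded in the same wells during 40 h at 37 C.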

A short description of test [11]: qHTS RealTime-Glo MT Cell Viability Assay in HepG2 cells - 32 hour (AID 1224877). Note: nearly all actives have a fitted effect of over 55% in size. The essentials:
as §1

The nature of test [12]: A CellTox Green Cytotoxicity Assay to monitor cytotoxicity in HepG2 cells - 24 hour (AID 1224878). Note: nearly all actives have a fitted effect of over 45% in size. An outline of the steps: as §6
A short description of test [13]: A CellTox Green Cytotoxicity Assay to monitor cytotoxicity in HepG2 cells - 40 hour (AID 1224879). Note: nearly all actives have a fitted effect of over 40% in size. The essentials: as §6
Test [14] in a line: qHTS RealTime-Glo MT Cell Viability Assay in HEK293 cells - 0 hour (AID 1224880). The essentials:
as §5

Test [15] can be described thus: qHTS assay to identify small molecule agonists of the hypoxia (HIF-1) signaling pathway (AID 1224846; active = well fitted activation curve with a large enough effect in the signal ratio in the repeat runs, not every such curve was filed as active; the % refers to the signal ratio). The essentials: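 Compounds from the Tox21 10K library, dissolved in DMSO, are tested for induction of a hypoxia response element–controlled beta-lactamase reporter in ME-180 cells. Exposure lasts 17 hrs at 37C after a 5 hr settling period, followed by CCF4-AM FRET substrate.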

Test [16] is described as follows: qHTS assay to identify small molecule agonists of the estrogen related receptor (ERR) signaling pathway from Tox21 library (AID 1224849; calls by dose curve; note: nearly all actives have a fitted effect of over 15% in size). The following applies: ERR reporter cell line, ONE-Glo luciferase, 18 h; at 92.4 µM (top of the series) unless noted. An outline of the steps: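 Cells carrying the ERR reporter were plated and allowed to settle for 6 h, exposed to library compounds for 18 h at 37 C, then lysed with ONE-Glo and luminescence measured.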

Test [17] in a line: qHTS RealTime-Glo MT Cell Viability Assay in HEK293 cells - 16 hour (AID 1224872). An outline of the steps:
as §2

Test [18] can be described thus: qHTS RealTime-Glo MT Cell Viability Assay in HepG2 cells - 8 hour (AID 1224873). Note: nearly all actives have a fitted effect of over 55% in size. An outline of the steps: as §4
A short description of test [19]: qHTS assay to identify small molecule agonists of H2AX - cell viability counter screen (AID 1224847; calls by dose curve; note: top concentration of the series differs between compounds; nearly all actives have a fitted effect of over 30% in size). An outline of the steps:
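CHO-K1 wt, 1000 cells/well, o/n 37C; cpds 15 conc, 3 h 37C, 0.76% DMSO; CellTiter-Glo, 30 min RT, luminescence.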

Each structure is given as a SMILES string. Unmarked numbers belong to inactive results. Results filed as inconclusive are left out. Activity calls are given as the source filed them. Unless noted, calls come from the whole dose curve; as a rule, active = well fitted curve in the direction sought with a large enough effect in the repeat runs; inconclusive = weak or mixed curves; inactive = no such curve, though single readings can be large; an effect the other way counts as inactive or inconclusive.
% is set by controls: 0 for no effect and ±100 for the full control effect.

Turning to `CC(C)[C@@H](Nc1ccc(C(F)(F)F)cc1Cl)C(=O)OC(C#N)c1cccc(Oc2ccccc2)c1` (stereo partly specified), the Potency entry in test [1], in test [2], in test [3], in test [4], in [5] and in [6] was “inactive” each time. Besides, the Potency result in [7], in test [9], in [10], in [11], in test [12] and in test [13] was “inactive” in each case. Besides, the Potency result in [14] was “inactive”. Further, in test [8], the max response is -6.7%.
As for `O=C(Nc1ccc(F)cc1F)c1cccnc1Oc1cccc(C(F)(F)F)c1`, the Potency entry in test [1], in test [15], in [3], in test [4], in [5] and in test [6] was “inactive” each time. For the same compound, the Potency entry in test [17], in test [18], in test [9], in test [10], in [11] and in test [12] was “inactive” each time. In addition, the Potency entry in test [13] and in test [14] was “inactive” each time. For the same compound, the activity change, positive = activation in test [16] was 5%. In addition, the Potency in [7] is 53.8 µM (active). In addition, the max response in test [8] was 0.876%.
With `Clc1cc(Cl)c(-c2cc(Cl)c(Cl)cc2Cl)cc1Cl`, the Potency entry in test [1], in test [2], in test [19], in test [3], in [4] and in test [5] was “inactive” throughout. The Potency result in [6], in test [7], in [17], in test [18], in test [9] and in test [10] was “inactive” in each case. Besides, the Potency entry in test [11], in test [12], in test [13] and in test [14] was “inactive” throughout. Besides, the max response in [8] is 1.25%.
Consider `c1csc(-c2ccc(-c3cccs3)s2)c1`, for which the Potency result in [1], in test [2], in test [19], in test [3], in [4] and in [5] was “inactive” in each case. Also, the Potency result in test [6], in test [7], in test [17], in test [18], in [10] and in test [11] was “inactive” throughout. In addition, the Potency entry in test [12], in test [13] and in test [14] was “inactive” in each case. Further, the max response in test [8] was -2.2%.
In the case of `O.O.O.O.O.O.O.O=S(=O)([O-])[O-].[Co+2]`, the Potency entry in test [1], in test [2], in test [19], in test [3], in test [4] and in test [5] was “inactive” throughout. Moreover, the Potency entry in test [6], in test [7], in [17], in [9], in test [10] and in test [11] was “inactive” in each case. Moreover, the Potency result in test [12], in test [13] and in test [14] was “inactive” each time. For the same compound, the max response in test [8] was 0.267%.
Take `CC(=O)[O-].CC(=O)[O-].[Co+2]`: the Potency entry in test [1], in [2], in test [19], in test [3], in [4] and in [5] was “inactive” in each case. Further, the Potency result in [6], in [7], in test [17], in test [18], in test [9] and in [11] was “inactive” in each case. The Potency result in test [12], in test [13] and in [14] was “inactive” throughout. Further, the max response in test [8] was 8.26%.
Take `CCO/N=C(\CC)C1=C(O)CC(c2c(C)cc(C)cc2C)CC1=O` (stereo unspecified): the Potency entry in test [1], in test [2], in [19], in [3], in test [5] and in test [6] was “inactive” in each case. The Potency entry in test [7], in test [18], in test [9] and in test [11] was “inactive” throughout.

The values are drawn from PubChem BioAssay (Tox21).
